From PubChem BioAssay AID2553 (Johns Hopkins Ion Channel Center, 2010)
Out of some 310,000 compounds screened, about 3,300 (1.1%) were called active.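 Rule for the calls: active = B-score under library mean minus 3 SD, initial fluorescence not abnormally high, positive integrated signal ratio; inactive = the rest.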 Shown is part of a subset that was picked to be rich in actives.

These compounds were tested against Short transient receptor potential channel 6 (Mus musculus) (UniProt Q61143) (assay: mouse TRPC6 channel inhibitors, primary screen, cell-based, HEK293, membrane potential dye (AID 2553;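 for B-score: B-score derived from integrated fluorescence ratio over the kinetic read; more negative B-score means stronger inhibition of depolarization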)). Conditions: ACh-evoked depolarization, at 10 µM; active compounds read low.
Sequence of Short transient receptor potential channel 6 (Mus musculus) (Q61143 whole entry, looked up): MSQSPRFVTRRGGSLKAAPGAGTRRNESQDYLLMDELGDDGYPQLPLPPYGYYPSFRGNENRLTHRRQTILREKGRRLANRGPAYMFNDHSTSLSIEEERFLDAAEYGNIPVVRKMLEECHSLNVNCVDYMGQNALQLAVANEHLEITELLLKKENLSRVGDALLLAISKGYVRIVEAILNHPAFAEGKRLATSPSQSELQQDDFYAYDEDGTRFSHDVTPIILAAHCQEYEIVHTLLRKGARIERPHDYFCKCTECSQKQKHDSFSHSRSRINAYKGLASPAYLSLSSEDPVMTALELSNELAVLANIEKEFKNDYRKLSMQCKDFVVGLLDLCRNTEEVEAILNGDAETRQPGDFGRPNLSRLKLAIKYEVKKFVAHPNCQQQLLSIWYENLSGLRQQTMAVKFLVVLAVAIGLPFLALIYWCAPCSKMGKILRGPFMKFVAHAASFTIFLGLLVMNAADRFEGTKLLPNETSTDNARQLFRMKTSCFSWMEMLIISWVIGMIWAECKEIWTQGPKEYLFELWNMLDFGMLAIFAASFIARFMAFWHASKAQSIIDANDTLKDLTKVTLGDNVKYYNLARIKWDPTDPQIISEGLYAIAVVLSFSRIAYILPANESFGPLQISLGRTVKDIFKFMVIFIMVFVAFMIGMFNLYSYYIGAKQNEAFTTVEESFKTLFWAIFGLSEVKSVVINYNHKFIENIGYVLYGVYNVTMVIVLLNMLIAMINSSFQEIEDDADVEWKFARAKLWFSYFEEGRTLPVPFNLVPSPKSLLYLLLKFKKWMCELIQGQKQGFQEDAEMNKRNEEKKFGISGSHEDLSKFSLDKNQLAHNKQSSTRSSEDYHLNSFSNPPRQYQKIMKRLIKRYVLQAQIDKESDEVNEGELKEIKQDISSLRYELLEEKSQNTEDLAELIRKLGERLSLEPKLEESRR

**Q.** `CCc1ccc(N2CC(C(=O)Nc3ccc(S(=O)(=O)Nc4nccs4)cc3)CC2=O)cc1` (centres undefined) was tested. Which B-score did it give?
**A.** inactive

**Q.** How did the B-score turn out when `COc1ccc2c(c1)C=CC1(O2)N(CCO)c2ccccc2C1(C)C` (centres undefined) was run?
**A.** inactive

**Q.** How did the B-score turn out when `Cc1cc(NC(=O)CN2CCCCC2C)nc2c1c(=O)oc1ccccc12` (centres undefined) was run?
**A.** inactive

**Q.** With `C/C(=N\Nc1ncc(Cl)cc1Cl)c1cccs1` as the compound, how does the B-score read?
**A.** inactive

**Q.** For `COc1ccc(Cl)cc1C(=O)NNC(=S)NC(=O)/C=C/c1ccco1`, which B-score is on record?
**A.** inactive

**Q.** `CCN1CCN(c2c(Cl)cccc2NC(=O)c2ccc(Br)o2)CC1` was tested. Which B-score did it give?
**A.** -12.2 (active)

**Q.** Which B-score does the source give for `COc1cccc(-n2c(=S)[nH]c3c(oc4ccccc43)c2=O)c1` here?
**A.** inactive

**Q.** For `CN(Cc1cccc2ncccc12)C(=O)CC1C(=O)NCCN1Cc1ccc(F)cc1` (centres undefined), which B-score is on record?
**A.** inactive

**Q.** With `Cc1ccccc1Cn1c(=O)[nH]c2ccccc21` as the compound, how does the B-score read?
**A.** inactive

**Q.** For `COc1ccccc1NS(=O)(=O)N(C)C`, which B-score is on record?
**A.** inactive

**Q.** With `Cc1nnc(C)n1/N=C/c1ccc(C(C)C)cc1` as the compound, how does the B-score read?
**A.** inactive

**Q.** How did the B-score turn out when `CCc1ccc(/C=N/NC(=O)c2ccc(OC3CCCC3)cc2)s1` was run?
**A.** inactive

**Q.** With `O=C(c1ccccc1F)N(Cc1ccccc1)Cc1ccccc1` as the compound, how does the B-score read?
**A.** inactive

**Q.** How did the B-score turn out when `CC(C)C(=O)N1CC(=O)Nc2ccc(F)cc2C1c1ccc(F)cc1` (centres undefined) was run?
**A.** inactive

**Q.** For `O=S(=O)(c1ccc(F)cc1)N1CCN=C1SCc1cccc(F)c1`, which B-score is on record?
**A.** inactive

**Q.** `COc1ccc(-c2cc(C(=O)Nc3ccccc3O)c3ccccc3n2)cc1` was tested. Which B-score did it give?
**A.** inactive

**Q.** For `CCCCCCCCn1c2c(c(=N)c3c1CCC3)CCCC2`, which B-score is on record?
**A.** -6.1 (active)

**Q.** Which B-score does the source give for `CCc1ccccc1NC(=O)CSc1nnc([C@@H](NC(=O)OC(C)(C)C)C(C)C)o1` here?
**A.** inactive

**Q.** How did the B-score turn out when `COc1ccccc1N(CC(=O)N/N=C(\C)c1ccccc1O)S(=O)(=O)c1ccc(C)cc1` was run?
**A.** inactive

**Q.** Which B-score does the source give for `CCN1CCN(c2ccc([N+](=O)[O-])cc2C(=O)c2ccc(Cl)cc2)CC1` here?
**A.** -6.09 (active)

**Q.** With `CCOC(=O)N1CCN(CCC(=O)Nc2cc(OC)ccc2OC)CC1` as the compound, how does the B-score read?
**A.** inactive

**Q.** With `CCOC(=O)C(CCOc1cccc(CC)c1)C(=O)OCC` as the compound, how does the B-score read?
**A.** inactive

**Q.** With `CC1CC(C)CN(C/C=C/c2ccccc2[N+](=O)[O-])C1` (centres undefined) as the compound, how does the B-score read?
**A.** -10.9 (active)

**Q.** For `Cc1cc(S(=O)(=O)NCC(C)C)ccc1OCC(=O)NC1CC1`, which B-score is on record?
**A.** inactive

**Q.** `CCCc1cc(=O)oc2c(C)c(OCC(=O)N3CCC(C(=O)O)CC3)ccc12` was tested. Which B-score did it give?
**A.** inactive

**Q.** `O=C(CNc1cccc(S(=O)(=O)N2CCCCC2)c1)Nc1ccccc1F` was tested. Which B-score did it give?
**A.** inactive

**Q.** `c1ccc(C2CNCc3c2ccc2ccccc32)cc1` (centres undefined) was tested. Which B-score did it give?
**A.** -5 (active)

**Q.** `COc1cc(NC(=O)CCS(=O)(=O)c2ccc3c(c2)oc(=O)n3C)cc(OC)c1` was tested. Which B-score did it give?
**A.** inactive

**Q.** How did the B-score turn out when `COC(=O)c1ccc(OC(=O)c2cnccn2)cc1` was run?
**A.** inactive

**Q.** With `CCC(=O)N1CCCc2ccccc21` as the compound, how does the B-score read?
**A.** inactive

**Q.** Which B-score does the source give for `CC(C)CCNC(=O)C(C)N(C(=O)Cn1nnc(-c2ccc(F)cc2)n1)C1CCCC1` (centres undefined) here?
**A.** inactive

**Q.** How did the B-score turn out when `CCOc1ccc(/C(O)=C2/C(=O)C(=O)N(Cc3cccnc3)C2c2ccc(N(C)C)cc2)c(C)c1` (centres undefined) was run?
**A.** -6.27 (active)

**Q.** For `CCOC(=O)c1c(/N=C/c2cc(C)ccc2O)sc2c1CCC2`, which B-score is on record?
**A.** inactive

**Q.** Which B-score does the source give for `COc1ccnc(Oc2ccccc2)n1` here?
**A.** inactive

**Q.** `CC(C)Cc1nc(N2CCOCC2)c(C#N)c2c1CCC2` was tested. Which B-score did it give?
**A.** inactive

**Q.** With `CCN1CCN(c2nc(Nc3cc(OC)ccc3OC)nc(Nc3cc(OC)ccc3OC)n2)CC1` as the compound, how does the B-score read?
**A.** -5.02 (active)

**Q.** With `CCOC(=O)/C=C/CN(C(=O)OC(C)(C)C)S(=O)(=O)N1CC=CC1` as the compound, how does the B-score read?
**A.** inactive

**Q.** How did the B-score turn out when `C=C(C)c1cccc(C(C)(C)NC(=O)N2CCN(c3ncccn3)CC2)c1` was run?
**A.** inactive

**Q.** For `CCOc1ccc(C(=O)N(Cc2ccc(N(C)C)cc2)C2CCS(=O)(=O)C2)cc1` (centres undefined), which B-score is on record?
**A.** inactive

**Q.** How did the B-score turn out when `O=C(NC(Nc1nc2ccc([N+](=O)[O-])cc2s1)(C(F)(F)F)C(F)(F)F)c1ccccc1` was run?
**A.** -10.2 (active)

**Q.** Which B-score does the source give for `Cc1ccc(NC2CCCN(C(=O)CCc3cn[nH]c3)C2)cc1C` (centres undefined) here?
**A.** inactive

**Q.** Which B-score does the source give for `CCc1nnc(NC(=O)CSc2nnnn2-c2cccc(C(C)=O)c2)s1` here?
**A.** inactive

**Q.** With `CC(NCc1ccccc1OC1CCCC1)c1ccccc1` (centres undefined) as the compound, how does the B-score read?
**A.** -8.19 (active)

**Q.** `CN1CCN(S(=O)(=O)c2cccc(C(=O)N3CCc4ccccc43)c2)CC1` was tested. Which B-score did it give?
**A.** inactive

**Q.** With `Clc1cc(NC2CCCCC2)ncn1` as the compound, how does the B-score read?
**A.** inactive

**Q.** How did the B-score turn out when `CCOC(=O)c1sc2nc(C)[nH]c(=O)c2c1C` was run?
**A.** inactive

**Q.** `FC(F)(F)c1nc(-c2ccccc2)ncc1-c1nnnn1-c1ccccc1` was tested. Which B-score did it give?
**A.** inactive

**Q.** `Cn1c(=O)n(C)c2cc(S(=O)(=O)Nc3ccc(F)cc3)ccc21` was tested. Which B-score did it give?
**A.** inactive

**Q.** For `CCN(CC)CCn1c2ccc(Cl)cc2c2nc(C)sc21`, which B-score is on record?
**A.** -7.92 (active)

**Q.** Which B-score does the source give for `COCCn1cnc2c1c(=O)n(Cc1ccc(Br)cc1)c(=O)n2Cc1ccccc1` here?
**A.** inactive

**Q.** `CCN(CC)CCn1cnc2c1c(=O)[nH]c(=O)n2Cc1ccccc1` was tested. Which B-score did it give?
**A.** inactive

**Q.** Which B-score does the source give for `COc1ccc2[nH]cc(CCN3C(=O)c4ccc(C(=O)O)cc4C3=O)c2c1` here?
**A.** inactive

**Q.** For `O=C(NCCN1CCOCC1)c1cc(-c2cccs2)nc2ccccc12`, which B-score is on record?
**A.** inactive

**Q.** `Cn1c(/C(C#N)=C2/CCCCCN2)nc2ccccc21` was tested. Which B-score did it give?
**A.** -6.04 (active)

**Q.** How did the B-score turn out when `CCOCCCNc1nc(-c2ccccc2)nc2ccccc12` was run?
**A.** inactive

**Q.** Which B-score does the source give for `CCc1ccc(C(=O)NNC(=O)C2CCN(c3ncnc4sc(C)c(C)c34)CC2)cc1` here?
**A.** inactive

**Q.** For `O=C1c2ccccc2C(=O)c2c1cccc2N1CCN(CCO)CC1`, which B-score is on record?
**A.** -11.5 (active)

**Q.** With `CCC(c1nnnn1C1CCCC1)N1CCN(C(=O)c2ccco2)CC1` (centres undefined) as the compound, how does the B-score read?
**A.** inactive

**Q.** With `Cc1nc(N=C(N)N)nc2c(C)cccc12` as the compound, how does the B-score read?
**A.** -7.08 (active)

**Q.** How did the B-score turn out when `c1ccc2c(c1)OCCOCCOCCO2` was run?
**A.** inactive

**Q.** For `CC(C)CCOc1ccc(C(=O)C[N+]2(C)CCOCC2)cc1`, which B-score is on record?
**A.** inactive

**Q.** For `CCOc1ccc(Nc2nc(Cl)nc(N3CCN(c4ccc(OC)cc4)CC3)n2)cc1`, which B-score is on record?
**A.** inactive

**Q.** `Cc1nc(C(=O)NCc2ccccc2)sc1C1(C)CC(c2cccnc2)=NO1` (centres undefined) was tested. Which B-score did it give?
**A.** -5.44 (active)

**Q.** Which B-score does the source give for `COc1ccccc1OCCNCC(O)COc1cccc2[nH]c3ccccc3c12` (centres undefined) here?
**A.** -7.01 (active)

**Q.** For `CCOc1ccc(C2c3[nH]c4ccccc4c3CCN2Cc2cccn2-c2ncccn2)cc1` (centres undefined), which B-score is on record?
**A.** inactive

**Q.** For `CC(=O)Nc1ccc(S(=O)(=O)NC2(C(F)(F)F)C(=O)NC(C)=C2C#N)cc1` (centres undefined), which B-score is on record?
**A.** inactive

**Q.** With `Cn1c(=O)n(C)c2cc(C(=O)Nc3ccc(Br)cc3)ccc21` as the compound, how does the B-score read?
**A.** inactive

**Q.** Which B-score does the source give for `Cc1cc2c(=O)n(CC(=O)NCC(=O)Nc3ccc(C(C)C)cc3)cnc2s1` here?
**A.** inactive

**Q.** For `CCN(CC)C(=O)CSc1ncnc2c1cnn2-c1ccccc1`, which B-score is on record?
**A.** inactive
